CtBP-E1A inh – qHTS Assay for Inhibitors of the CtBP/E1A Interaction. AlphaScreen GST-E1A/His-CtBP binding, 1536-well; active compounds read low. 340,000 compounds, 0.49% hits. activity change, % (test concentration not listed). CtBP / adenovirus E1A interaction (AlphaScreen); in the data active = activity change below about -65%; inconclusive = mostly about -30% to -63%; also: % is scaled to controls: 0 for no effect and ±100 for the full control effect
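GST-E1A and His-tagged CtBP (125 nM each as 5X stock) were preincubated with pin-transferred compound for 2 h at 37 °C in the dark, then glutathione donor and nickel acceptor beads were added for 1 h before AlphaScreen reading.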
Six1-Eya2 blk – qHTS Assay for Inhibitors of the Six1/Eya2 Interaction. Homeobox protein SIX1 (Homo sapiens) + Protein phosphatase EYA2 (Homo sapiens), …. AlphaScreen GST-Six1/His-Eya2 binding, biochemical; active compounds read low. activity change, % (test concentration not listed). 360,000 compounds, 0.56% hits. AID 651725, 2012; in the data active = activity change below about -65%; inconclusive = mostly about -30% to -63%; also: % is scaled to controls: 0 for no effect and ±100 for the full control effect
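AlphaScreen luminescence read after one hour at 37 °C in darkness. Pin-transferred compounds met GST-Six1 and His-Eya2 protein (5X stock 250 nM/500 nM) plus glutathione donor and Ni-chelate acceptor beads (5X, 50 ug/mL).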
HP1b binding inh – HTS for Inhibitors of HP1-beta Chromodomain Interactions with Methylated Histone Tails; AlphaScreen HP1-beta / biotin-H3K9me3 peptide binding; AID 540317, 2011; Chromobox protein homolog 1 (Homo sapiens), P83916; Potency, µM (top dose mostly 114 µM), for the others: top-dose activity change, negative = inhibition, hits mostly inhibitors; 390,000 compounds, 0.56% hits; also: potency is read from the fitted curve at half-maximal effect; nearly all actives have a fitted effect of over 70% in size
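AlphaScreen: HP1-beta (50 nM) preformed 30 min with biotin-H3(1-18)K9me3 peptide (50 nM) in PBS pH 7.4, 0.01% Tween-20. Compound added for 30 min at RT, then streptavidin donor/nickel chelate acceptor beads (10 ug/mL) for 30 min.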
G9a block – qHTS Assay for Inhibitors of Histone Lysine Methyltransferase G9a; 350,000 compounds, 8.8% hits; G9a H3K9 monomethylation, AlphaScreen, 2 h; Potency, µM (top dose mostly 102 µM), for inactives: at the highest dose activity, negative = inhibition, usual class: inhibitors; AID 504332, 2011; also: potency is read from the fitted curve at half-maximal effect; % is scaled to controls: 0 for no effect and ±100 for the full control effect; nearly all actives have a fitted effect of over 75% in size
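Step 1: enzyme (final 20 nM) with compound, 15 min RT. Step 2: substrate peptide 500 nM and SAM 20 uM, 2 h RT. Step 3: anti-H3K9me1 antibody and AlphaScreen beads, 10 min, then plate read.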
BAZ2B inh – qHTS Assay for Inhibitors of BAZ2B. 360,000 compounds, 4.4% hits. Potency, µM (top dose mostly 114 µM), for the others: top-dose activity change, negative = inhibition, usual class: inhibitors. AlphaScreen BAZ2B-H3K14Ac peptide displacement. Bromodomain adjacent to zinc finger domain protein 2B (Homo sapiens), Q9UIF8; also: potency is read from the fitted curve at half-maximal effect; % is scaled to controls: 0 for no effect and ±100 for the full control effect; nearly all actives have a fitted effect of over 60% in size
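Complex of BAZ2B and biotin-H3K14Ac (50 nM apiece) forms over 30 min at RT, then faces library compounds up to 110 uM for another 30 min; AlphaScreen beads added, 20 min dark incubation, luminescence read.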
JMJD2A Tudor – qHTS Assay for Inhibitors of JMJD2A-Tudor Domain; Potency, µM (titrated, usually from 114 µM), inactives show at the highest dose activity change, negative = inhibition, hits mostly inhibitors; AID 504339, 2011; Lysine-specific demethylase 4A (Homo sapiens), O75164; AlphaScreen JMJD2A-Tudor / H3K4me3 peptide binding; 390,000 compounds, 4.4% hits; also: potency is read from the fitted curve at half-maximal effect; % is scaled to controls: 0 for no effect and ±100 for the full control effect; nearly all actives have a fitted effect of over 50% in size
Active calls of the source: *; ? = inconclusive; / = no result shown; [ ] = remark or other dose. In the library only some 10% were active in any assay of this set; here they are far more common. Unless noted, calls follow the shape of the dose curve; as a rule, active = well fitted inhibition curve with a large enough effect; inconclusive = small, poorly fitted or top-dose-only effect; inactive = no such curve, though single readings can be large or run the other way.

SMILES	CtBP-E1A inh	Six1-Eya2 blk	HP1b binding inh	G9a block	BAZ2B inh	JMJD2A Tudor
CCOc1ccccc1OCC(=O)NCc1ccco1	1	-14	14%	?	?	?
O=c1c2sc3ccccc3c2n(Cc2cccc(C(F)(F)F)c2)c(=O)n1-c1ccccc1	/	/	15%	-4%[59 µM]	0%	-10%
COC(=O)C1=C(C(=O)OC)[C@@H]2N(C)c3ccc(OC)cc3[C@@]23C[C@@H](C(=O)OC)N(C(=O)CC(C)C)C3=N1	-30	?	?	/	/	50µM*
COC(=O)CNC(=O)C(Cc1c[nH]c2ccccc12)NC(=O)OC(C)(C)C (configuration not stated)	7	-6	21%	-1%[59 µM]	0%	15%
COc1c(O)c(=O)n2c3ccccc3c3ccnc1c32	-82*	-77*	-10%	?	10%	?
CC(=O)N1CCN(C(=S)NC(=O)c2ccc(F)cc2)CC1	-4	18	10%	/	/	1.6µM*
COc1cc(C(C[N+](=O)[O-])c2c(C)[nH]c3ccccc23)ccc1O (configuration not stated)	-17	-13	-36%	?	40µM*	?
CCOC(=O)CN1C(=O)S/C(=C\c2ccc(-c3cccc(C(=O)O)c3C)o2)C1=O	3	-3	18%	/	/	-2%
COc1ccc(N2CCN(C(CNS(=O)(=O)c3cc(F)ccc3F)c3cccnc3)CC2)cc1 (configuration not stated)	-10	-14	-23%	45µM*	-38%	?
O=C(Nc1cc(Cl)cc(Cl)c1)c1cc(S(=O)(=O)NC2CCCC2)ccc1F	/	/	45%	6%[59 µM]	3%	2%
Cc1cc(Cl)ccc1NC(=S)NC(C)(C)C	5	1	48%	12%	-14%	9%
O=C(Cn1c(=O)c2ccccc2n(CC(=O)Nc2ccc(Cl)cc2)c1=O)NCCc1ccccc1	/	/	-3%	0%[59 µM]	-34%	-27%
CSCCC(NC(=O)c1cccc(C)c1)C(=O)Nc1sccc1C(N)=O (configuration not stated)	-4	-16	17%	50µM*	-30%	-17%
CCc1nnc(NC(=O)CSc2ccc(-c3ccc(C)cc3)nn2)s1	-1	3	20%	50µM*	-28%	-34%
Cc1ccc(S(=O)(=O)N2CCC(C(=O)NC3CCCC3)CC2)cc1Cl	2	-15	18%	-7%[59 µM]	1%	100µM*
CCOC(=O)C1CCN(C(=O)C2CCN(C3=NS(=O)(=O)C(c4ccc(C)c(C)c4)=C3C)CC2)CC1	/	/	50%	1%[59 µM]	3%	-1%
Fc1ccc(NCc2cn3ccccc3n2)cc1	-1	0	16%	-37%[59 µM]	50µM*	-34%
O=C(CN1CCCN(S(=O)(=O)c2ccc(F)cc2)CC1)Nc1c(Cl)cccc1Cl	-16	2	5%	-12%	-1%	-6%
N#C/C(=C\c1ccc(Cl)cc1)C(=O)NCC1CCCO1 (configuration not stated)	/	/	17%	-28%[59 µM]	-2%	-13%
CC(C)CN(C(=O)CSc1nnc(-c2cccs2)n1N)c1c(N)n(Cc2ccccc2)c(=O)[nH]c1=O	0	-1	26%	50µM*	7%	-8%
CC(C)(CO)NCc1ccc(Br)cc1	-11	-1	3%	-23%	-36%	7.9µM*
Cc1cccc(C)c1Nc1nc2ccccc2nc1NS(=O)(=O)c1ccccc1	/	/	-31%	0%[59 µM]	-4%	-9%
COc1cccc(-c2nc(CS(=O)(=O)CC(=O)NCc3cccc(Cl)c3)c(C)o2)c1	/	/	16%	-19%[59 µM]	-15%	-11%
CC(=O)Nc1ccc(S(=O)(=O)Nc2ncccn2)cc1	10	3	14%	17%[59 µM]	/	-16%
CCOC(=O)/C=C/S(=O)(=O)c1ccc(NC(C)=O)cc1	-6	3	-1%	25µM*	16%	-23%
SMILES	CtBP-E1A inh	Six1-Eya2 blk	HP1b binding inh	G9a block	BAZ2B inh	JMJD2A Tudor
O=c1cc(CN2CCN(c3ccccc3F)CC2)c2cc(O)c(-c3ccccc3)cc2o1	-2	2	-12%	-12%	1%	89µM*
CN(C)c1ccc(NS(=O)(=O)c2cc3c4c(c2)CC(=O)N4CCC3)cc1	/	-9	?	/	45µM*	?
O=S(=O)(c1ccc(=S)[nH]c1)N1CCN(Cc2ccccc2)CC1	5	12	24%	/	/	-16%
O=c1c2ccccc2nc(-c2cccs2)n1-c1cccc2ccccc12	-2	-8	12%	?	-12%	-18%
CC1=CC2=NC(=O)/C(=C\c3cc(C)n(-c4ccccc4F)c3C)C(=N)N2O1	-11	7	0%	4%[59 µM]	-5%	-15%
Cc1cc(S(=O)(=O)Nc2ccc(-c3ccc(N4CCCCCC4)nn3)cc2)c(C)cc1Cl	/	/	10%[57 µM]	-25%[59 µM]	?	-20%
COc1ccc(CCNc2nc3cc(OC)c(OC)cc3c3nc(-c4cccnc4)nn23)cc1OC	/	/	13%	13%[59 µM]	4%	-17%
COc1ccc(OCCn2cncn2)cc1	0	1	-13%	22µM*	56µM*	7.9µM*
Cc1ccc(CNc2nc(-c3ccco3)nn2S(C)(=O)=O)cc1	/	/	9%	-3%[59 µM]	-18%	-4%
COc1cc(/C=C/CN2CCN(CCC(C)C)C(CCO)C2)ccc1O (configuration not stated)	0	2	21%	71µM*	-21%	-25%
CNC1C(O)C(OC2C(NC(=O)C(O)CN)CC(N)C(OC3OC(CN)C(O)C(O)C3O)C2O)OCC1(C)O (configuration not stated)	/	/	/	32%[59 µM]	/	/
Cc1ccc(-n2c(C)cc(C=C(C#N)C#N)c2C)cc1	-3	1	9%	-6%[59 µM]	3%	-21%
Cc1ccc(C)c(N2CCN(C(=O)Cn3cnc4sc(C)c(S(=O)(=O)N5CCN(c6ncccn6)CC5)c4c3=O)CC2)c1	/	/	28%	-4%[59 µM]	-1%	-13%
COc1cccc(N=Nc2c(C)[nH]n(-c3ccccc3)c2=O)c1	/	?	?	7.9µM*	6.3µM*	?
COc1ccccc1NC(=O)CCN1C(=O)c2ccccc2C1=O	11	2	24%	79µM*	3%	1%

Screening data: PubChem, National Center for Advancing Translational Sciences (NCATS)
